According to PubChem BioAssay AID1159580 (chemical genetic matrix, 2015):
About 2,000 (36%) of roughly 5,500 compounds were called active. Another 18% or so got no clear call; they are omitted. No stated cut-off is given here; in the data, active means normalized growth mostly below about 0.91 (no sharp cut-off); inconclusive means no clear call, values can overlap the other calls; inactive means mostly above about 0.92. This is one part of the list.

Experiment: chemical genetic growth profiling, strain panel (AID 1159580);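 further: tested at 20 µM; growth read once vehicle control cultures reached saturation at 30 °C; 1 = growth at the plate median or of vehicle wells; lower values mean less growth of the strain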
Details: growth OD

Measured: normalized growth

COc1ccc(/C=C/c2cc(O)cc(O[C@@H]3O[C@H](CO)[C@@H](O)[C@H](O)[C@H]3O)c2)cc1O
inactive: S. cerevisiae deletion strains, locus YAL013W, strain DEP1, active compounds read low 1 | S. cerevisiae deletion strains, locus YBR021W, strain FUR4, active compounds read low 0.999 | S. cerevisiae deletion strains, locus YBR229C, strain ROT2, active compounds read low 1.01 | S. cerevisiae deletion strains, locus YCL029C, strain bik1, active compounds read low 1.02 | S. cerevisiae deletion strains, locus YDL035C, strain GPR1, active compounds read low 1.02 | S. cerevisiae deletion strains, locus YDL074C, strain BRE1, active compounds read low 1.01 | S. cerevisiae deletion strains, locus YDL101C, strain DUN1, active compounds read low 1.02 | S. cerevisiae deletion strains, locus YDL134C, strain PPH21, active compounds read low 1.01 | S. cerevisiae deletion strains, locus YDL185W, strain tfp1, active compounds read low 1.02 | S. cerevisiae deletion strains, locus YDL192W, strain arf1, active compounds read low 1.02 | S. cerevisiae deletion strains, locus YDR101C, strain arx1, active compounds read low 1.01 | S. cerevisiae deletion strains, locus YDR150W, strain NUM1, active compounds read low 1.01 | S. cerevisiae deletion strains, locus YDR162C, strain NBP2, active compounds read low 1.02 | S. cerevisiae deletion strains, locus YDR318W, strain mcm21, active compounds read low 1.03 | S. cerevisiae deletion strains, locus YDR388W, active compounds read low 1.01 | S. cerevisiae deletion strains, locus YDR502C, strain sam2, active compounds read low 1.02 | S. cerevisiae deletion strains, locus YEL061C, strain CIN8, active compounds read low 1 | S. cerevisiae deletion strains, locus YER110C, active compounds read low 1.03 | S. cerevisiae deletion strains, locus YER155C, strain BEM2, active compounds read low 0.995 | S. cerevisiae deletion strains, locus YER167W, strain BCK2, active compounds read low 1.03 | S. cerevisiae deletion strains, locus YGL078C, strain dbp3, active compounds read low 1.02 | S. cerevisiae deletion strains, locus YGL086W, strain mad1, active compounds read low 1.03 | S. cerevisiae deletion strains, locus YGL248W, strain PDE1, active compounds read low 1.01 | S. cerevisiae deletion strains, locus YGR078C, strain PAC10, active compounds read low 1.03 | S. cerevisiae deletion strains, locus YGR135W, strain pre9, active compounds read low 1.01 | S. cerevisiae deletion strains, locus YGR229C, strain SMI1, active compounds read low 0.988 | S. cerevisiae deletion strains, locus YGR252W, strain gcn5, active compounds read low 1.06 | S. cerevisiae deletion strains, locus YHR030C, strain SLT2, active compounds read low 1 | S. cerevisiae deletion strains, locus YHR079C, strain IRE1 (second series), active compounds read low 1.02 | S. cerevisiae deletion strains, locus YHR094C, strain hxt1, active compounds read low 1.02 | S. cerevisiae deletion strains, locus YHR129C, strain ARP1, active compounds read low 1.01 | S. cerevisiae deletion strains, locus YHR200W, strain rpn10, active compounds read low 1.03 | S. cerevisiae deletion strains, locus YIL066C, strain RNR3, active compounds read low 1.02 | S. cerevisiae deletion strains, locus YIL073C, strain SPO22, active compounds read low 1.06 | S. cerevisiae deletion strains, locus YIL125W, strain kgd1, active compounds read low 0.999 | S. cerevisiae deletion strains, locus YIR030C, strain dcg1, active compounds read low 1.01 | S. cerevisiae deletion strains, locus YJL095W, strain BCK1, active compounds read low 1.01 | S. cerevisiae deletion strains, locus YJL134W, strain LCB3, active compounds read low 1.01 | S. cerevisiae deletion strains, locus YJL168C, strain set2, active compounds read low 1.01 | S. cerevisiae deletion strains, locus YJL187C, strain SWE1 (second series), active compounds read low 1.01 | S. cerevisiae deletion strains, locus YJR043C, strain POL32, active compounds read low 1.01 | S. cerevisiae deletion strains, locus YJR075W, strain HOC1, active compounds read low 0.973 | S. cerevisiae deletion strains, locus YKL009W, strain mrt4, active compounds read low 1.03 | S. cerevisiae deletion strains, locus YKL068W, active compounds read low 1.02 | S. cerevisiae deletion strains, locus YKL085W, strain MDH1 (second series), active compounds read low 1.04 | S. cerevisiae deletion strains, locus YKL085W, strain MDH1, active compounds read low 1.04 | S. cerevisiae deletion strains, locus YKL190W, strain CNB1, active compounds read low 1 | S. cerevisiae deletion strains, locus YKR001C, strain vps1, active compounds read low 1.03 | S. cerevisiae deletion strains, locus YLR039C, strain RIC1, active compounds read low 1.04 | S. cerevisiae deletion strains, locus YLR058C, strain SHM2, active compounds read low 1.01 | S. cerevisiae deletion strains, locus YLR102C, strain apc9, active compounds read low 1.02 | S. cerevisiae deletion strains, locus YLR262C, strain YPT6, active compounds read low 1.05 | S. cerevisiae deletion strains, locus YLR268W, strain sec22, active compounds read low 1.02 | S. cerevisiae deletion strains, locus YLR330W, strain CHS5, active compounds read low 1.01 | S. cerevisiae deletion strains, locus YLR342W, strain FKS1 (second series), active compounds read low 1.05 | S. cerevisiae deletion strains, locus YLR371W, strain rom2, active compounds read low 1.01 | S. cerevisiae deletion strains, locus YLR418C, strain cdc73, active compounds read low 0.987 | S. cerevisiae deletion strains, locus YML016C, strain PPZ1, active compounds read low 1.02 | S. cerevisiae deletion strains, locus YML032C, strain rad52, active compounds read low 1.01 | S. cerevisiae deletion strains, locus YML124C, strain tub3, active compounds read low 1.01 | S. cerevisiae deletion strains, locus YMR078C, strain ctf18, active compounds read low 1.02 | S. cerevisiae deletion strains, locus YMR223W, strain ubp8, active compounds read low 1.03 | S. cerevisiae deletion strains, locus YMR263W, strain SAP30, active compounds read low 1.02 | S. cerevisiae deletion strains, locus YMR307W, strain GAS1, active compounds read low 1.04 | S. cerevisiae deletion strains, locus YNL067W, strain RPL9B, active compounds read low 1.01 | S. cerevisiae deletion strains, locus YNL128W, strain TEP1, active compounds read low 1.02 | S. cerevisiae deletion strains, locus YNL153C, strain GIM3, active compounds read low 1.02 | S. cerevisiae deletion strains, locus YNL233W, strain BNI4, active compounds read low 1.01 | S. cerevisiae deletion strains, locus YNL250W, strain rad50, active compounds read low 1.03 | S. cerevisiae deletion strains, locus YNL271C, strain bni1, active compounds read low 1.03 | S. cerevisiae deletion strains, locus YNL298W, strain CLA4, active compounds read low 1.03 | S. cerevisiae deletion strains, locus YNL307C, strain MCK1, active compounds read low 1.03 | S. cerevisiae deletion strains, locus YNL322C, strain KRE1, active compounds read low 1.01 | S. cerevisiae deletion strains, locus YNR052C, strain pop2, active compounds read low 1.01 | S. cerevisiae deletion strains, locus YOL006C, strain TOP1, active compounds read low 1.08 | S. cerevisiae deletion strains, locus YOL012C, strain htz1 0.868 | S. cerevisiae deletion strains, locus YOL147C, strain pex11, active compounds read low 1.01 | S. cerevisiae deletion strains, locus YOR061W, strain CKA2, active compounds read low 1.02 | S. cerevisiae deletion strains, locus YOR069W, strain VPS5, active compounds read low 1 | S. cerevisiae deletion strains, locus YOR136W, strain idh2, active compounds read low 1.02 | S. cerevisiae deletion strains, locus YOR144C, strain elg1, active compounds read low 1.01 | S. cerevisiae deletion strains, locus YOR184W, strain ser1, active compounds read low 1.05 | S. cerevisiae deletion strains, locus YOR316C, strain cot1, active compounds read low 1.02 | S. cerevisiae deletion strains, locus YPL055C, strain LGE1, active compounds read low 1.03 | S. cerevisiae deletion strains, locus YPL241C, strain CIN2, active compounds read low 1.01 | S. cerevisiae deletion strains, locus YPR119W, strain clb2, active compounds read low 1.01 | S. cerevisiae deletion strains, locus YPR141C, strain kar3, active compounds read low 1.03 | S. cerevisiae deletion strains, locus YPR163C, strain tif3, active compounds read low 1.03 | S. cerevisiae deletion strains, locus YPR167C, strain met16, active compounds read low 1.02 | S. cerevisiae deletion strains, strain wtn01, active compounds read low 0.994 | S. cerevisiae strains, strain wild type, active compounds read low 1.01
